The list is not random: actives were taken first. Their share in the collection is about 1.3%.
PfHsp40 yeast: compounds rescuing yeast from Plasmodium falciparum HSP40 toxicity; S. cerevisiae expressing PfHsp40, growth rescue, ATP luminescence; growth rescue, % at 12.5 µM; 0.68% of 340,000 active; in the data active means growth rescue above about 28%, passing the limit was not always enough;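 further: yeast W303a lacking pdr1 and pdr3 grown in galactose medium; growth measured after three days at 30 °C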
BJeLR lethal: kills HRASV12-expressing BJeLR cells. BJeLR (HRASV12) viability, CellTiter-Glo ATP luminescence, 48 h. inhibition, % (no concentration beside the values). AID 1554. 0.17% of 300,000 active; in the data active means inhibition above about 50%
RN4220 kill: S. aureus RN4220 growth inhibition. OD600, 16 h. inhibition, % (no concentration beside the values). 0.33% of 330,000 active. AID 1259311; in the data active means inhibition above about 85%;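 further: plate controls were untreated cells for no effect and reference antibiotic for full effect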
SARS 3CLpro inh: SARS-CoV 3CLpro protease inhibition. P0C6X7. 0.14% of 290,000 active. recombinant SARS-CoV 3CLpro, quenched FRET peptide cleavage. inhibition, % at 6 µM; in the data active means inhibition above about 12%
ugtP null kill: compounds lethal to S. aureus RN4220 ugtP deletion mutant; OD600 growth, 16 h; growth inhibition, % (concentration not given with the values); 0.54% of 330,000 active; AID 1259309; in the data active means growth inhibition above about 68%;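 further: plate controls were untreated wells for no effect and antibiotic for full effect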
Active calls of the source: *; x = not tested or not shown.

SMILES	PfHsp40 yeast	BJeLR lethal	RN4220 kill	SARS 3CLpro inh	ugtP null kill
CCOC(=O)c1cccc2c1-c1ccccc1C2=NO	x	x	-1	x	88*
CCN1C(=O)C(=Cc2cccc(OC)c2Oc2ccc([N+](=O)[O-])cc2[N+](=O)[O-])SC1=S	-2	94*	-8	3	-7
O=C(O)CCCNC1=NCCC1	-2	-6	11	-4	2
c1ccc2c(c1)C(=Nn1cnnc1)c1ccccc1-2	2	-1	-5	-2	13
COc1ccc(-c2cccc(NS(=O)(=O)c3ccccc3[N+](=O)[O-])c2)nn1	0	5	7	x	3
c1ccc(CNc2nc(NCc3ccccc3)c3ccccc3n2)cc1	-1	7	92*	2	101*
COc1cccc(Nc2ccc(-n3ccnc3)nn2)c1	-2	2	2	2	10
Cc1ccn2c(=O)nc(SCC(=O)Nc3cccc4ccccc34)nc2c1	0	2	3	x	-4
O=C(Nc1nnc(-c2cccs2)o1)c1cccc(F)c1	6	-5	28	-8	18
CCN(CC)S(=O)(=O)c1cccc(C(=O)Nc2ccc(Cl)cn2)c1	56*	-3	9	5	2
Cc1ccc2nc3c(cc(C(=O)NCCCn4ccnc4)n3C)c(=O)n2c1	1	1	5	3	-3
Cc1ccc(C(=O)NC(=S)Nc2ccc(N3CCN(C(=O)c4ccco4)CC3)cc2)cc1	0	-5	5	4	91*
CCOc1ccc(NC(=S)NC(=O)/C=C/c2ccco2)cc1	0	-5	-1	5	73
Oc1ccccc1-c1nc2c3ccccc3c3ccccc3c2[nH]1	-1	3	100*	6	98*
Cc1ccc(Nc2nc(N)nc(CN3CCCCCC3)n2)c(C)c1	5	-4	5	-3	-5
Cc1ccc(CCNS(=O)(=O)c2ccc3c(c2)N(C)CCO3)cc1	0	1	4	-2	3
Cc1cc(C(F)F)n2nc(C(=O)Nc3cccnc3Cl)nc2n1	0	0	4	1	6
C/C=C(/C)C(=O)O[C@@H]1c2c(ccc3ccc(=O)oc23)O[C@@H]1C(C)(C)OC(C)=O	-2	-8	x	-2	x
CCCCc1c(C)c(C#N)c2nc3ccccc3n2c1Cl	x	128*	x	5	x
COc1ccc(/C=C/C=NNC(=O)COc2ccc(OC)cc2)cc1	x	x	4	x	-9
CC(=O)Nc1ccc(Sc2ccc([N+](=O)[O-])o2)cc1	54*	x	41	x	69
Cc1[nH]n(C(N)=S)c(=O)c1N=Nc1ccc2ccccc2c1	55*	3	1	2	-7
Cc1ccc(CSc2ncnc3onc(C)c23)cc1	70*	-3	6	4	22
O=C(Nc1nnc(-c2ccc(Cl)cc2)o1)Nc1ccccc1Cl	0	-3	68	0	0
COCCN(C(=O)CSc1nncn1-c1ccccc1)c1c(N)n(Cc2ccccc2)c(=O)[nH]c1=O	-1	-15	-2	-4	5
SMILES	PfHsp40 yeast	BJeLR lethal	RN4220 kill	SARS 3CLpro inh	ugtP null kill
NC(=O)CCNC(=O)c1ccc(Cl)cc1	0	-6	2	5	0
Cc1ccc(/C=N/NC(=O)c2n[nH]c3c2CCCC3)cc1	x	60*	x	3	x
CCOc1cc(S(=O)(=O)NC2CCCCCC2)ccc1F	48*	9	2	1	-3
Clc1cccc(CSc2ncn(-c3ccccc3)n2)c1	31*	7	8	-2	-11
COc1ccc(C2CC(=O)C=C(c3ccc(F)nc3)C2)cc1OC (stereo unspecified)	x	x	3	x	4
CCCOc1ccc(C(=O)NNC(=S)NC(=O)CC)cc1	115*	3	68	0	41
COc1ccc(C)cc1NC(=O)CCNS(=O)(=O)c1cccc(C(F)(F)F)c1	0	-2	8	-1	2
Cc1ccc(S(=O)(=O)Nn2cnnc2)cc1	0	4	4	-1	5
COc1cccc(CNC(=O)COc2ccc(C(=O)c3ccccc3)cc2)c1	499*	0	3	-8	3
CCN(CC)c1ccc(/C=C/c2ccc3ccc(OC)cc3[n+]2CC)cc1	321*	43	100*	-8	99*
COC(=O)c1c(C)[nH]c(C(=O)C(C)OC(=O)C2CC2)c1C (stereo unspecified)	0	x	5	x	5
CN=C(Nc1ccc(C)c(C)c1)SC1CC(=O)N(c2ccc(OC)cc2)C1=O (stereo unspecified)	3	-6	-3	7	-1
O=[N+]([O-])c1ccc2c(c1)nc1n2CCN(C2CCCCC2)C1	1	0	-4	1	1
Cc1nc2c(ccc3nc(NC(=O)Cc4ccccc4)sc32)s1	29*	4	x	1	x
O=C(CN1C(=O)c2ccccc2C1=O)NC1(C(=O)O)CCCC1	1	x	1	x	2
Cc1cc(C)c(NC(=O)c2cc3c(nc4sccn43)s2)c(C)c1	66*	5	5	3	-6
O=C(c1ccc(CS(=O)Cc2ccc(Cl)cc2)o1)N1CCN(c2cccc(Cl)c2)CC1 (stereo unspecified)	4	-3	-8	8	93*
CCNc1cc(O)ccc1C	77*	x	x	x	x
O=C(c1ccco1)C(O)c1ccco1 (stereo unspecified)	-1	1	x	-3	x
CCN1/C(=C/c2ccc3cc(C)ccc3[n+]2CC)Sc2ccc3sccc3c21	0	92*	100*	x	101*
COc1cccc(NC(=O)CN(C)C(=O)c2cccnc2Nc2cccc(C(F)(F)F)c2)c1	299*	x	-14	x	-9
Cc1ccc(S(=O)(=O)N2CCOCC2)cc1NC(=O)Nc1ccc([N+](=O)[O-])cc1	0	x	0	x	0
COc1cc2c(cc1OC)C(C1C(=O)CC(C)(C)CC1=O)N(C(=O)CCl)CC2 (stereo unspecified)	1	-7	2	-3	5
CCOC(=O)Cc1csc(NC(=O)c2c(O)c3ccccc3n(CCC(C)C)c2=O)n1	-1	7	96*	2	100*
COC(=O)CN1C(=O)C2C(C=Cc3ccccc3)N3C(=O)CN(CC4CC4)C(=O)[C@@]3(Cc3ccccc3)C2C1=O (stereo partly specified)	x	x	1	x	1
Cc1ccc(S(=O)(=O)N(c2nc(N(C)C)nc(N(C)C)n2)n2cnnc2)cc1	9	-1	94*	1	98*
CNC(=O)C1CCC(=O)N1Cc1ccc(C)cc1 (stereo unspecified)	0	-2	2	-5	-1
Cc1cccc2sc(NNC(=O)c3ccc(S(=O)(=O)N4CCCC(C)C4)cc3)nc12 (stereo unspecified)	356*	11	8	3	-11
CCCCCCCCCCCC1=C(O)C(=O)C=C(O)C1=O	3	-3	99*	x	100*

Screens as filed in PubChem BioAssay.
